Screening results: PubChem BioAssay, National Center for Advancing Translational Sciences (NCATS)
Pf growth 96h = inhibits malaria parasite growth, 96 h; P. falciparum luciferase reporter growth, 96 h; 320,000 tested, 6.9% active; Potency, µM (series often up to 28.7 µM), without a hit: at the highest dose activity change, negative = inhibition, actives largely listed as inhibitors; AID 504834; note: % is set by controls: 0 for no effect and ±100 for the full control effect
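P. falciparum expressing integrated firefly luciferase grown in erythrocytes (2% hematocrit, 0.05% parasitemia final) with compounds for 96 hours at 37 C, 5% CO2. Growth inhibition read as loss of luminescence after adding luciferase detection reagent.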
Pf growth 48h = inhibits P. falciparum growth in the first generation, 48 h; P. falciparum luciferase growth in erythrocytes, 48 h; Potency, µM (titrated, usually from 28.7 µM), for the others: at the highest dose activity change, negative = inhibition, most hits filed as inhibitors; 310,000 tested, 5.9% active; note: % is set by controls: 0 for no effect and ±100 for the full control effect
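Growth was read as firefly luciferase luminescence after a 48 h, 37 C, 5% CO2 exposure of compounds to reporter-bearing P. falciparum cultures (0.1% parasitemia, 2% hematocrit final) in Albumax-supplemented RPMI 1640.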
AMA1 RON2 block = disrupts binding of P. falciparum AMA1 to RON2; AlphaScreen AMA1-biotinylated RON2 peptide binding; Potency, µM (highest dose often 58.2 µM), inactives show at the highest dose activity change, negative = inhibition, hits mostly inhibitors; 360,000 tested, 0.2% active;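 note: 0% = vehicle wells and -100% = peptide control; nearly all actives have a fitted effect of over 45% in size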
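AMA1 (3D7) with his tag at 25 nM final met compounds first, then biotinylated RON2 peptide at 25 nM; detection used donor plus acceptor beads, 10 µg/mL apiece, read by AlphaScreen after 30 min at room temperature.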
Sm TGR block = inhibitors of Schistosoma mansoni thioredoxin glutathione reductase | Q962Y6 | Potency, µM (series often up to 114 µM), without a hit: at the top dose activity change, negative = inhibition, actives largely listed as inhibitors | purified TGR, DTNB reduction, TNB absorbance 405 nm | 360,000 tested, 3% active; note: % is set by controls: 0 for no effect and ±100 for the full control effect; nearly all actives have a fitted effect of over 60% in size
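TGR 20 nM + NADPH 100 uM (dispensed conc.), cpd preinc 15 min RT; start with NADPH (500 uM addition) then DTNB (15 mM addition). Kinetic TNB absorbance, 405 nm filter. Four-parameter Hill fit across titration.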
NS1 inh = blocks influenza NS1 protein function. Potency, µM (doses to about 46.1 µM), for the others: top-dose activity, positive = more growth. 270,000 tested, 0.4% active. AID 2326; calls by dose curve; note: actives are rising curves; nearly all actives have a fitted effect of over 50% in size
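Growth recovery, yeast-based: influenza A NS1 expressed in S. cerevisiae causes slow growth, and suppressors are detected by OD600. The parent strain without NS1 is used as positive control.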
Starred values were filed as active, the others as inactive; ? = inconclusive; nt = no result given; [ ] = remark or other dose. Sampled rows, rich in hits. Any-hit rate of the full collection: about 11%. Unless noted, calls come from the whole dose curve; as a rule, active = well fitted curve in the direction sought with a large enough effect; inconclusive = small, poorly fitted or top-dose-only effect, or another doubt; inactive = no such curve, though single readings can be large; an effect the other way counts as inactive or inconclusive. Potency is the fitted concentration of half-maximal effect.

SMILES	Pf growth 96h	Pf growth 48h	AMA1 RON2 block	Sm TGR block	NS1 inh
NC(=O)COC(=O)c1c2c(nc3ccccc13)CCCC2	-20.3%	4.7%	-20.0%	4.7%	nt
CCCCCCCC(=O)C(C)C(=O)N(C)[C@H](Cc1ccc(OC)cc1)C(=O)N(C)[C@H](C(N)=O)C(C)C (stereo partly specified)	nt	nt	11.2%	nt	nt
COc1cc(NC(=O)CN2CCCN(S(=O)(=O)c3ccc(F)cc3)CC2)cc(OC)c1	nt	nt	nt	2.9%	nt
CCCCCn1c(=O)[nH]c2cc(C(=O)NCCN3CCCCC3C)ccc2c1=O (stereo unspecified)	?	11.7µM*	10.3%	0.7%	0.3%
O=C(CN1CCN(CCN2C(=O)c3cccc4cccc(c34)C2=O)CC1)c1ccc(F)cc1	1.04µM*	14.7µM*	-27.7%	?	16.3%
CC(=O)N(CCC(Cc1ccccc1)c1ccc2c(c1)OCO2)Cc1ccc(Cl)cc1 (stereo unspecified)	8.28µM*	9.28µM*	?	13.9%	19.8%
COc1cccc(C(=O)Nc2ccc(C(=O)OCc3cc(=O)n4nc(C5CC5)sc4n3)cc2)c1	nt	nt	nt	-3.9%	nt
Cc1ccccc1OCC(=O)N/N=C/c1ccncc1	9.5%	18.8%	13.9%	-1.8%	-3.7%
COCCNC(=O)c1ccccc1NC(=O)c1nsc2ccccc12	nt	nt	nt	0.0%	nt
COc1ccc(C2=NN(C(=O)CSc3ncccn3)C(c3ccc(C)cc3)C2)cc1 (stereo unspecified)	?	?	-20.1%	2.8%	14.3%
S=C(Nc1ccc2cn[nH]c2c1)Nc1ccc2cn[nH]c2c1	nt	nt	nt	nt	-4.8%
Cc1ccc(C)c(NC(=O)C(=O)NCCc2c[nH]c3ccccc23)c1	47.2%	-21.2%	-0.4%	6.2%	nt
CCNC(=S)N/N=C(\C)c1ccc(Cl)s1	?	?	38.9%	-11.9%	-32.8%
CN[C@H](CC(=O)O)C(=O)O	nt	nt	8.2%	nt	0.0%
COc1cc(C(=O)N/N=C(\Cc2ncc[nH]2)c2ccccc2)cc(OC)c1OC	-78.0%	?	58.9%	-1.5%	nt
CN(C)c1ccc(C=NNc2nc3c([nH]2)c(=O)n(C)c(=O)n3C)cc1	nt	nt	47.0%	nt	nt
CN=c1nc(-c2ccccc2)n(-c2ccccc2)s1	58.1%	62.2%	-16.3%	1.12µM*	-20.1%
CCN(CC)C(=O)C1c2ccccc2Oc2ccccc21	5.22µM*	27.7%	35.7%	-12.8%	12.8%
COc1ccc(OC)c(NC(=O)C(CC(C)C)NC(=O)C2CCCCC2)c1 (stereo unspecified)	?	?	-7.1%	0.0%	-2.2%
COc1ccc(C2=CC3=C(Br)C(=O)C(C)(OC(=O)C4CCCC4)C(=O)C3=CO2)cc1 (stereo unspecified)	38.5%	0.0%	?	7.08µM*	-77.5%
COc1cc(Cl)c(C)cc1NC(=O)CSc1nc2ccccc2o1	10.4µM*	4.1%	-1.3%	-14.8%	4.5%
CCOc1ccc(OCCC(=O)OCC(=O)N2CCN(S(=O)(=O)c3ccc(C)cc3)CC2)cc1	-10.6%	?	-8.1%	50.1µM*	nt
O=C(C1CC1)N(Cc1nc2ccccc2c(=O)[nH]1)Cc1cccs1	-5.1%	1.85µM*	12.3%	-13.4%	-3.7%
Cc1cccc(N/C=C/C(=C(C#N)C#N)N(C)C)c1	0.5%	9.8%	0.4%	6.9%	8.9%
COc1ccc(OC)c(/C=C/C(=O)N(C)CC(=O)Nc2ccc(N3CCOCC3)cc2)c1	?	-23.1%	-7.4%	-16.8%	nt
SMILES	Pf growth 96h	Pf growth 48h	AMA1 RON2 block	Sm TGR block	NS1 inh
CCNC(=O)C1(C)CCCN(Cc2ccc(-n3ccnc3)cc2)C1 (stereo unspecified)	nt	nt	-4.0%	nt	nt
O=C(NCc1ccccn1)Nc1ccc(Cl)cc1Cl	?	67.3%	92.7%	-19.8%	-1.8%
O=C(Nc1ccc(Cl)cc1)Nc1cccc(C(=O)O)c1	3.7µM*	-12.8%	-1.1%	0.0%	1.5%
Cc1ccc(S(=O)(=O)N2CCN(C(=O)COC(=O)c3ccc(Br)o3)CC2)c(C)c1	5.6%	?	-2.4%	-4.0%	nt
CC1(C(=O)O)COC(c2ccc(Cl)cc2)OC1 (stereo unspecified)	7.2%	2.94µM*	6.1%	7.4%	5.9%
COc1ccccc1S(=O)(=O)Cc1ccc(C(=O)N2CCN(c3ccccc3)CC2)o1	7.0%	?	-16.3%	0.0%	-46.4%
CC[C@]1(C(=O)OC)[C@H]2C(=O)N(Cc3ccccc3)C(=O)[C@H]2[C@H]2CN(C)C(=NC)N21	nt	nt	-0.7%	nt	nt
Cc1cccc(N2CCN(C(=O)c3ccc(CS(=O)(=O)c4ccccc4C)o3)CC2C)c1 (stereo unspecified)	169.9%	13.1µM*	-11.0%	-29.7%	-9.5%
O=C(O)CC1C(=O)NCCN1C/C=C/c1ccccc1 (stereo unspecified)	24.7%	-0.2%	16.7%	39.8µM*	5.6%
Cc1ccc(C(c2sc3nc(-c4ccco4)nn3c2O)N2CCOCC2)cc1 (stereo unspecified)	nt	nt	nt	8.8%	nt
Cc1ccccc1OCC(=O)N/N=C/c1ccc(N2CCOCC2)o1	-18.7%	-1.1%	124.1%	7.94µM*	11.5%
c1ccc(CCN=C2CCCc3c2[nH]c2ccccc32)cc1	91.0%	59.7%	-1.5%	56.2µM*	3.0%
CCOC(=O)c1c(C)n(C)c2ccc(OCC(O)CNC(CC)CO)cc12 (stereo unspecified)	2.08µM*	?	8.3%	-10.3%	1.8%
CCN(CC)c1c([N+](=O)[O-])c(=O)n(CC)c2ccccc12	?	13.1µM*	-11.3%	5.9%	-7.3%
CC1=CC(C)(C)Nc2ccc(OC(=O)C(C)N3C(=O)c4ccccc4C3=O)cc21 (stereo unspecified)	?	13.1µM*	?	-9.7%	29.6%
COCCCNc1oc(-c2ccc(COc3ccccc3C)o2)nc1C#N	nt	nt	nt	-8.1%	nt
Cc1cc(NC(=O)C(=O)NCc2cccc(Cl)c2)no1	5.8%	-16.6%	-2.8%	10.8%	-7.2%
O=C(c1cccc(C(F)(F)F)c1)C1CCCN(C(=O)c2cc(C3CC3)[nH]n2)C1 (stereo unspecified)	58.2%	?	-6.5%	-1.2%	-17.7%
CS(=O)(=O)N1CCN(C(=O)COc2ccc3ccccc3c2)CC1	16.6%	2.08µM*	17.6%	26.5%	2.7%
CCOC(=O)Cn1cc(C(=O)c2ccccc2F)c2ccccc21	53.3%	73.9%	-17.1%	12.4%	-11.8%
CC1(C)CC(NC(=S)Nc2ccc([N+](=O)[O-])cc2)CC(C)(C)N1	-15.7%	?	-14.5%	50.1µM*	3.2%
C/C(=N\NC(=O)c1cc(-c2cccnc2)nc2ccccc12)c1ccc(O)cc1O	?	9.28µM*	65.7%	-10.2%	?
O=C(Nc1ccccc1Oc1cccnc1)C1CCCN(C/C=C/c2ccccc2)C1 (stereo unspecified)	?	5.22µM*	-18.5%	-10.2%	-7.4%
COc1ccc(C(=O)Nc2ccc(N(C)Cc3ccccc3)c(C(=O)O)c2)cc1	nt	nt	nt	-1.2%	nt
